What follows are compounds tested against Streptavidin (Streptomyces avidinii) (UniProt P22629) (assay: compounds binding control protein streptavidin – biophysical, small-molecule microarray, 635/667 nm fluorescence, artefact control for SMM compound annotation, primary screen (AID 1147;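 also: signal reflects streptavidin binding to arrayed compounds as a control protein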)). Settings: higher = more signal.
Chain of Streptavidin (Streptomyces avidinii) (P22629 whole entry, looked up): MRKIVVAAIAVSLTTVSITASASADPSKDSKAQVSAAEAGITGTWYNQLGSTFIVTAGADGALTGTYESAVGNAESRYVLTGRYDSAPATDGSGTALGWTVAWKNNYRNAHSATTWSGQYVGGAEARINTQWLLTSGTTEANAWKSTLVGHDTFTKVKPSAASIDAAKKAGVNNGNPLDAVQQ

How did the composite z-score turn out when CSCC[C@@H]1NC(=O)CC=C[C@@H](C)COC(=O)[C@H](CCSC)NC(=O)CC=C[C@@H](C)COC1=O was run?
Its composite z-score is -0.563.

How did the composite z-score turn out when O=C1OCC=C[C@H]2OC34C=CCN(Cc5ccccc5)C(=O)[C@H]3N(CCCCCO)C(=O)[C@@H]4[C@@H]12 (some centres not stated) was run?
Its composite z-score is -1.62.

With Cc1ccc(S[C@]2(C(=O)NCCN3CCOCC3)CC(=O)N(C3Cc4ccccc4C3)[C@@H]2c2ccc(CO)cc2I)cc1 as the compound, how does the composite z-score read?
Its composite z-score is -0.658.

For COC(=O)C[C@H]1O[C@]2(C(=O)N(C)c3ccccc32)[C@@H](C)[C@@H]1[Si](C)(C)c1ccc(OC)cc1, which composite z-score is on record?
Its composite z-score is 0.781.

How did the composite z-score turn out when CC/C=C/C(=O)N(C[C@@H]1CCCO1)[C@@H]1CC(C(=O)NCCO)=C[C@H](Oc2c(I)cc(CO)cc2OC)[C@H]1O was run?
Its composite z-score is -0.0512.

For C=C[C@H](OC)[C@@H](OC(=O)Nc1ccc(SC)cc1)c1ccc(OC)c(O)c1, which composite z-score is on record?
The composite z-score was -1.28.

For CN1C2C=C(c3ccc(CO)cc3)C(C3C(=O)N(C(N)=O)C(=O)C32)C1c1cccs1 (configuration not stated), which composite z-score is on record?
Its composite z-score is -0.487.

For C=CCN(C(=O)C1N(c2ccc(CCO)cc2)C(=O)C2C(C(=O)O)C3C=CC21O3)C(C)(C)C (configuration not stated), which composite z-score is on record?
Its composite z-score is -2.01.

How did the composite z-score turn out when C=CCC1=C[C@H]2[C@H]([C@@H]3C=C[C@]2(CC=C)C(=O)[C@]32CO2)[C@@]2(CO2)C1=O was run?
The composite z-score was 0.843.

Cc1ccc(S[C@]2(C(=O)O)CC(=O)N(Cc3ccccc3)[C@@H]2c2ccc(CO)cc2)cc1 was tested. Which composite z-score did it give?
Its composite z-score is -0.185.

How did the composite z-score turn out when CCCNC(=O)[C@@H]1c2ccccc2C(=O)N(Cc2cc(F)cc(C(F)(F)F)c2)[C@H]1c1ccc(CO)cc1 was run?
The composite z-score was 0.568.

Which composite z-score does the source give for O=C1c2ccccc2[C@](Cc2ccccc2I)(C(=O)O)[C@H](c2ccc(CO)cc2)N1C1CCCCC1 here?
Its composite z-score is 0.947.

With [N-]=[N+]=NCc1ccccc1C[C@]1(C(N)=O)N=C(c2ccc(OCCCO)cc2)O[C@H]1c1ccccc1CN=[N+]=[N-] as the compound, how does the composite z-score read?
Its composite z-score is 1.68.

With CO[C@H]1COC(=O)[C@H](C)NC(=O)CC=C[C@@H](C)[C@H](NS(=O)(=O)c2ccc(C)cc2)COC(=O)[C@@H](OCc2ccccc2)C=C[C@@H]1C as the compound, how does the composite z-score read?
Its composite z-score is -0.25.

Which composite z-score does the source give for COC(=O)c1c(CC[C@@H](CO)NC(=O)N[C@H](Cn2cc(-c3cncn3C)nn2)C(C)C)oc(C(C)=O)c1C(=O)OC here?
The composite z-score was 0.341.

How did the composite z-score turn out when C=C(COC)/C(=C/C[C@@H](OC(C)=O)c1cccc(OCCO)c1)c1cc(C(=O)OC)ccc1OC was run?
The composite z-score was -0.798.

CC(C)[Si]1(C(C)C)O[C@@H](c2ccccc2)c2cc(C3CC3)nc(-c3ccc(Oc4ccccc4)cc3)c21 was tested. Which composite z-score did it give?
The composite z-score was -0.646.
